Sampled rows, rich in hits. Any-hit rate of the full collection: about 3.2%.
CDK5 inh: inhibitors of human CDK5/p35 kinase; Q00535+Q15078; Recombinant CDK5/p35, ADP-Glo luminescence, 60 min; inhibition, % at 10 µM; 0.01% of 330,000 active; AID 488839;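 active = highest replicate inhibition of at least 50% and at least 75% of replicates reaching 50%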
Target sequence (Q00535 whole entry, looked up): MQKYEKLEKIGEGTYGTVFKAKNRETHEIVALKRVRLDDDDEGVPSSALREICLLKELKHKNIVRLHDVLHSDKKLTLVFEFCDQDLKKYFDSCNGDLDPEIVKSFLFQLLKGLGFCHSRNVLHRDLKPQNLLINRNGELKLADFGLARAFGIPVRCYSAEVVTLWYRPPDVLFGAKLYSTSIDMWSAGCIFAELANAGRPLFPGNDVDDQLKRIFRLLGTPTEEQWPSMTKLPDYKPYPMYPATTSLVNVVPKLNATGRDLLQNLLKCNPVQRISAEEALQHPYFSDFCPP
Target sequence (Q15078 whole entry, looked up): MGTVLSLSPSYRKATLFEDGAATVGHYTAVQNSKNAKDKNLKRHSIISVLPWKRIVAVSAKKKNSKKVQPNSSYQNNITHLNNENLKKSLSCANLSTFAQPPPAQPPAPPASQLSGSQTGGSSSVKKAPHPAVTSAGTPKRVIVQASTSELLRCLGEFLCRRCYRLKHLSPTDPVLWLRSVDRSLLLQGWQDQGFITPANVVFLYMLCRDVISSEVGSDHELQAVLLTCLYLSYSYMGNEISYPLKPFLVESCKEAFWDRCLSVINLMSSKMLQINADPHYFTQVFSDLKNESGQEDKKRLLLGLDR
DYRK1A inh: inhibitors of rat Dyrk1A kinase; Q63470; ADP-Glo luminescence, NFATc1 peptide; inhibition, % at 12.5 µM; 0.43% of 310,000 active; AID 504441; in the data active = inhibition above about 50%
SMARCA2 activ: activators of SMARCA2 function | MG213 cells, MMTV-luciferase reporter, dexamethasone, overnight | activation, % at 9.1 µM | 1% of 370,000 active | AID 652017; in the data active = activation above about 7.8%
Rtt109 Vps75: C. albicans Rtt109 histone acetyltransferase inhibition; AID 540336; 0.16% of 330,000 active; purified Rtt109/Vps75, ThioGlo CoA-SH fluorescence, 4 h; Q5AAJ8; inhibition, % at 34.9 µM;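 active = inhibition of at least 50% in every replicate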
esBAF inh: blocks esBAF chromatin remodeling in mouse ES cells; Bmi1-luciferase knock-in reporter, 24 h; 100% = twice the neutral-well signal; reporter increase, % at 12.5 µM; 2% of 350,000 active; in the data active = activation above about 40%;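 note: a rise in the Bmi1 reporter signal indicates esBAF inhibition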
dFosB activator: activators of mouse delta FosB homodimer | P13346 | purified delta FosB, TAMRA-CDK5 oligo fluorescence polarization; percent of positive-control signal above neutral wells | activation, % at 25 µM | 0.99% of 340,000 active | AID 493131;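 active = mean activation above about 17%, with every replicate also reaching it, limit read from the data, passing the limit was not always enough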
A number is an active result.

Results for Cc1ccc(C(=O)Nc2ccc(N3CCCCC3)cc2)cc1 ?
CDK5 inh: inactive; DYRK1A inh: inactive; SMARCA2 activ: inactive; Rtt109 Vps75: inactive; esBAF inh: inactive; dFosB activator: inactive

Results for Clc1ccc(-n2nnc(-c3cccnc3Cl)n2)cc1Cl ?
CDK5 inh: inactive; DYRK1A inh: inactive; SMARCA2 activ: inactive; Rtt109 Vps75: inactive; esBAF inh: 55; dFosB activator: inactive

Results for CN1[C@@H]2c3ccc(-c4ccccc4)c(=O)n3C[C@@H]2[C@@H](CO)[C@@H]1C(=O)N1CCc2ccccc2C1 ?
esBAF inh: inactive

Results for COc1ccc(S(=O)(=O)N[C@H]2CC[C@H](CC(=O)NCCc3ccccc3)O[C@H]2CO)cc1 ?
esBAF inh: inactive

Results for C[C@H]1CN([C@@H](C)CO)C(=O)c2cccc(NC(=O)Nc3ccc4c(c3)OCO4)c2O[C@@H]1CN(C)C(=O)NC1CCCCC1 ?
esBAF inh: inactive

Results for Cc1c(C(=O)N/N=C/c2c(O)ccc3ccccc23)nnn1-c1nonc1N ?
CDK5 inh: inactive; DYRK1A inh: inactive; SMARCA2 activ: inactive; Rtt109 Vps75: inactive; esBAF inh: inactive; dFosB activator: 38

How did COc1ccc2nc3oc(C(=O)NCc4cccs4)cc3cc2c1 do in these assays?
CDK5 inh: inactive; DYRK1A inh: inactive; SMARCA2 activ: inactive; Rtt109 Vps75: inactive; esBAF inh: inactive; dFosB activator: 60

Results for COC(=O)C(Cc1ccc(O)cc1)NC(=O)c1ccc2c(c1)OCCO2 (stereo unspecified) ?
CDK5 inh: inactive; DYRK1A inh: inactive; SMARCA2 activ: inactive; Rtt109 Vps75: inactive; esBAF inh: 55; dFosB activator: inactive

What do the screens show for `O=C1Nc2cc(C(=O)NCCCN3CCOCC3)ccc2S/C1=C/c1cccc(Cl)c1`?
CDK5 inh: inactive; DYRK1A inh: inactive; SMARCA2 activ: inactive; Rtt109 Vps75: inactive; esBAF inh: inactive; dFosB activator: inactive

Results for COC(=O)c1ccc(NC(=O)C(=O)NCC2CCCO2)cc1 (stereo unspecified) ?
CDK5 inh: inactive; DYRK1A inh: inactive; SMARCA2 activ: inactive; Rtt109 Vps75: inactive; esBAF inh: 45; dFosB activator: inactive

How did COc1cccc(NC(=O)c2ccc(NC(=O)C(C)(C)C)cc2)c1 do in these assays?
CDK5 inh: inactive; DYRK1A inh: inactive; SMARCA2 activ: inactive; Rtt109 Vps75: inactive; esBAF inh: 66; dFosB activator: inactive

How did CCS(=O)(=O)Nc1ccc2c(c1)C(=O)N(C)[C@H]1CC[C@@H](CC(=O)NCCOC)O[C@H]1CO2 do in these assays?
esBAF inh: inactive

How did CN1C(=O)c2cc(NC(=O)c3ccccc3F)ccc2OC[C@@H]2O[C@H](CC(=O)NCc3ccc4c(c3)OCO4)CC[C@H]21 do in these assays?
esBAF inh: inactive

How did COc1cc(/C=C/C(=O)NCc2cccnc2)cc(OC)c1OC do in these assays?
CDK5 inh: inactive; DYRK1A inh: inactive; SMARCA2 activ: inactive; Rtt109 Vps75: inactive; esBAF inh: inactive; dFosB activator: inactive

What do the screens show for `COc1ccc(-c2csc(C(C)(O)c3ccccc3)n2)cc1` (stereo unspecified)?
SMARCA2 activ: inactive; esBAF inh: 60

How did COc1ccc(Nc2nc(CC(C)=O)ns2)cc1 do in these assays?
CDK5 inh: inactive; DYRK1A inh: inactive; SMARCA2 activ: inactive; Rtt109 Vps75: inactive; esBAF inh: 57; dFosB activator: inactive

How did O=C(NCC1CCCO1)Nc1ccc(Cl)cc1 (stereo unspecified) do in these assays?
CDK5 inh: inactive; DYRK1A inh: inactive; SMARCA2 activ: inactive; Rtt109 Vps75: inactive; esBAF inh: 45; dFosB activator: inactive

How did Cc1cccn2cc(-c3ccccc3)nc12 do in these assays?
CDK5 inh: inactive; DYRK1A inh: inactive; SMARCA2 activ: inactive; Rtt109 Vps75: inactive; dFosB activator: inactive

How did CO[C@H]1CN(C)C(=O)c2ccc(NS(=O)(=O)c3cn(C)cn3)cc2OC[C@@H](C)N(CC2CC2)C[C@@H]1C do in these assays?
esBAF inh: inactive

Results for COc1ccc(S(=O)(=O)N(C)C[C@@H]2Oc3ccc(NC(=O)CCN4CCOCC4)cc3C(=O)N([C@H](C)CO)C[C@@H]2C)cc1 ?
esBAF inh: inactive

How did CCCC(=O)c1ccc(N2CCCC2)c(F)c1 do in these assays?
CDK5 inh: inactive; DYRK1A inh: inactive; SMARCA2 activ: inactive; Rtt109 Vps75: inactive; esBAF inh: inconclusive; dFosB activator: inactive

Results for Cc1cc(NC(=O)c2ccc3[nH]c(C)c(C)c3c2)ccn1 ?
CDK5 inh: inactive; DYRK1A inh: inactive; SMARCA2 activ: inactive; Rtt109 Vps75: inactive; esBAF inh: inactive; dFosB activator: inactive

What do the screens show for `COc1ccc(C(=O)Nc2nc3ccccc3s2)cc1`?
CDK5 inh: inactive; DYRK1A inh: inactive; SMARCA2 activ: inactive; Rtt109 Vps75: inactive; esBAF inh: inactive; dFosB activator: inactive

How did CO[C@H]1CN(C)C(=O)c2cc(NC(=O)C3CCC3)ccc2OC[C@H](C)N(Cc2cccnc2)C[C@H]1C do in these assays?
esBAF inh: inactive

How did CCN(CC)c1ccc(C=C2SC(=S)NC2=O)cc1 do in these assays?
CDK5 inh: inactive; SMARCA2 activ: inactive; Rtt109 Vps75: inactive; dFosB activator: inactive

What do the screens show for `O=C(NCC[C@H]1CC[C@@H](NS(=O)(=O)c2cccc(F)c2)[C@H](CO)O1)c1cnccn1`?
esBAF inh: inactive

Results for Clc1ccc(OCCCN2CCCC2)cc1Cl ?
CDK5 inh: inactive; DYRK1A inh: inactive; SMARCA2 activ: 7.8; Rtt109 Vps75: inactive; dFosB activator: inactive

What do the screens show for `O=C(C[C@@H]1CC[C@H]2[C@@H](COC[C@H](O)CN2C(=O)c2ccncc2)O1)NCc1cccc(F)c1`?
esBAF inh: inactive

Assay outcomes as filed in PubChem.
